# Experimental data reported in PubChem BioAssay AID624481 (The Scripps Research Institute Molecular Screening Center, 2012).
# Unmarked numbers belong to inactive results. The source made the active and inactive calls. No stated cut-off is given here; in the data, active means inhibition above about 50%; inactive means the rest.
# Target: Prolyl endopeptidase-like (Mus musculus) (UniProt Q8C167)
# Assay: purified PREPL inhibitors, PREPL inhibitor project, biochemical, gel-based competitive ABPP, fluorescence, HTS hits (AID 624481)
# Settings: at 20 µM, hits give high values
# Prolyl endopeptidase-like (Mus musculus), sequence (Q8C167 whole entry, looked up): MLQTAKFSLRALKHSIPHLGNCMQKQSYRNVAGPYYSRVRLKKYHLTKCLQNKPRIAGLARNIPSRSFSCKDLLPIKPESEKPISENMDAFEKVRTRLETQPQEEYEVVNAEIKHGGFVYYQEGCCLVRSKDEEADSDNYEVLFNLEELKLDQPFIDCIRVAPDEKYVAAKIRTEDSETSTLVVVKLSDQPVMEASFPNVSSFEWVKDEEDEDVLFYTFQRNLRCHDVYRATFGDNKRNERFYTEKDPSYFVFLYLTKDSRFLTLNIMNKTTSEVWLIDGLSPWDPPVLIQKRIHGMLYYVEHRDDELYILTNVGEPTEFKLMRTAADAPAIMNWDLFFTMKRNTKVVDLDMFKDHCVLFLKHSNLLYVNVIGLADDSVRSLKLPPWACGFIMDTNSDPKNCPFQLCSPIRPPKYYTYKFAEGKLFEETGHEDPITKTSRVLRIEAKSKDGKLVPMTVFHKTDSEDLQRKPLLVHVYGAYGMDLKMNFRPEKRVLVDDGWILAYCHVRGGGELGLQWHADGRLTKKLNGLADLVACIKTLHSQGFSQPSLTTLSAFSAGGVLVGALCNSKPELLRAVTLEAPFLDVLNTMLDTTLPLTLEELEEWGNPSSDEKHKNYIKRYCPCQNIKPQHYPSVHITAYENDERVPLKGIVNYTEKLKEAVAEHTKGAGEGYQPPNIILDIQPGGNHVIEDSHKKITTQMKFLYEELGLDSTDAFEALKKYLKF
row,SMILES,inhibition
1,C[n+]1c(-c2ccccc2)sc(S)c1-c1ccccc1,-31%
2,CC[C@@H](C)[C@@H]1CN([C@@H](CN2CCC[C@H]2CN2C(N)=NC[C@@H]2Cc2ccccc2)C(C)C)C(=N)N1CCCC1CCCC1,-104%
3,COc1ccc(C(=O)c2coc3ccc(O)c(CN4CCCC4)c23)cc1,-31%
4,CC(C)[C@H](CN1CCC[C@H]1CN1C(N)=NC[C@H]1C(C)C)N1C[C@@H](Cc2ccccc2)N(CCCC2CCCC2)C1=N,92% (active)
5,NC(=O)[C@@H]1CCCNc2c(I)cc([N+](=O)[O-])cc2C(=O)N[C@@H](CCCN=C(N)N)C(=O)N[C@@H](CCCN=C(N)N)C(=O)N1,-77%
6,CCCCCCCCCCCCCCCC[n+]1cccc(C(=O)N(CC)CC)c1,10%
7,CC(=NNc1nc2ccccc2[nH]1)c1cc2ccccc2o1,-17%
8,CN1CCN(C(=O)C2=C[C@@H](c3ccc(C(F)(F)F)cc3)C[C@@H](OCCCCO)O2)CC1,-28%
9,CN(C)c1ccc(C(CN)c2c[nH]c3ccccc23)cc1 (stereo not drawn),-86%
10,O=C1N/C(=C/c2ccc(N3CCOCC3)cc2)C(=O)N1Cc1ccc(F)cc1,-30%
11,CCCCCN=C(N)NN=Cc1c[nH]c2ccc(OC)cc12,-11%
12,Nc1nn(-c2ccccc2)c(N)c1N=Nc1ccccc1F,-38%
13,Nc1c(C(=O)c2cccs2)sc2nsc(SCCN3CCCCC3)c12,-18%
14,Cc1ccc(OCC(=O)Nc2ccc(N3CCN(C(=O)c4ccco4)CC3)cc2)c(C)c1,-7%
15,CC(C)NC(=O)c1sc(=S)n2c1[nH]c(=O)c1ccc(C(=O)NCCc3ccc(Cl)cc3)cc12,-28%
16,Oc1c(CN2CCCC2)cc(COCc2ccccc2)c2cccnc12,-64%
17,CC(C)c1ccc(CNc2ccc(N3CCOCC3)cc2)cc1,-12%
18,CC(=O)N1CCN(c2ccc(NCc3cccc4ccccc34)cc2)CC1,-26%
19,Cc1cccc(C2CC(c3ccc(F)cc3)Nc3nc(N)nn32)c1 (stereo not drawn),-26%

row,SMILES,inhibition
1,COc1ccc(C2CC(c3cccc(OC)c3)n3nc(N)nc3N2)cc1 (stereo not drawn),-18%
2,CC1(C)N=C(N)N=C(N)N1c1ccc(Oc2ccc(Cl)cc2)c(Cl)c1,-35%
3,COc1ccc2nc3cc(Cl)ccc3c(Nc3cc(CN4CCCC4)c(O)c(CN4CCCC4)c3)c2n1,-45%
4,CCOc1ccc(CCNC(=O)c2ccc3c(=O)[nH]c4c(C(=O)NC(C)C)sc(=S)n4c3c2)cc1,14%
5,CCN(C(=O)CN1CCN(S(=O)(=O)c2cc(Cl)ccc2Cl)CC1)c1c(N)n(Cc2ccccc2)c(=O)[nH]c1=O,99% (active)
6,CC(C)C[C@@H]1CN=C(N)N1C[C@@H]1CCCN1C[C@@H](C(C)C)N1C[C@@H](Cc2ccccc2)N(CCc2ccc(Cl)c(Cl)c2)C1=N,-72%
7,Nc1nn(-c2ccccc2)c(N)c1N=Nc1ccc2c(c1)OCO2,17%
8,c1ccc(N2CCN(c3nc(NCc4ccco4)c4ccccc4n3)CC2)cc1,94% (active)
9,C#CCOCCOCCOCCNc1nc(N2CCN(C(=O)[C@H]([C@@H](C)CC)n3cc([C@@H](N)Cc4ccc(O)cc4)nn3)CC2)nc(N2CCN(C(=O)[C@H](Cc3cc4ccccc4[nH]3)n3cc([C@@H](N)CC(C)C)nn3)CC2)n1,-105%
10,CN(C)CCc1cc2c(c3c1ccc1ccccc13)OCO2,-26%
11,c1cncc(CNc2ccc3c(c2)OCO3)c1,-50%
12,COc1cc(NC(=O)CN2CCN(c3ccccc3F)CC2)c(C)cc1[N+](=O)[O-],-92%
13,Cc1ccc(C2CC(c3cccc(C)c3)n3nc(N)nc3N2)cc1 (stereo not drawn),-40%
14,COc1ccccc1-[n+]1c(C)cc(/C=C2\Sc3ccccc3N2C)cc1C,-27%
15,Cc1ccccc1OCc1nnc(SCC(=O)Nc2ccc(N3CCOCC3)c(Cl)c2)n1C,-46%
16,Oc1ccc(Nc2nc(N3CCCC3)c3ccccc3n2)cc1,-60%
17,CC(C)n1cnc2c(NCc3ccccc3)cc(OCC3CCN(C)CC3)cc21,-49%
18,COc1ccc(N2CCN(CCC(O)c3ccc4ccccc4c3)CC2)cc1 (stereo not drawn),-79%
19,COc1ccc(C(CCNCc2ccc(N(C)C)cc2)c2ccccc2)cc1 (stereo not drawn),-124%
